From PubChem BioAssay (NCATS)
Results filed as inconclusive are left out. Activity calls are given as the source filed them. Calls follow the shape of the dose curve; as a rule, active = well fitted cell-killing curve with a large enough effect; inconclusive = small, poorly fitted or top-dose-only effect, or effect the other way; inactive = no such curve, though single readings can be large or run the other way.

Assay: Quantitative High-Throughput drug screen in 47 multiple myeloma cell lines against the NCATS MIPE library collection: VP6_DJ cell viability assay (AID 1919867); also: nearly all actives have a fitted effect of over 40% in size
Settings: ATP luminescence, 48 h; series mostly up to 45.8 µM; viability (% of DMSO): at the top concentration
Excerpt: (§1) PI: Beverly A. Mock Ph.D.
(§2) Laboratory of Cancer Biology and Genetics,
(§3) Center for Cancer Research, National Cancer Institute,
(§4) National Institute of Health, Bethesda, Maryland
(§5) Drug resistance and disease progression are common in multiple myeloma (MM) patients, underscoring the need for new therapeutic combinations. […] We hypothesized that effective combinations would reduce MYC expression and enhance p16 activity. […] These preclinical data identify potentially useful drug combinations for evaluation in drug-resistant MM and reveal potential mechanisms of combined drug sensitivity.
(§6) Described herein is the primary MIPE qHTS used to cherrypick compounds. Validated compounds were then further tested for potential synergistic activiy.
(§7) [1] Peat TJ, Gaikwad SM, Dubois W, Gyabaah-Kessie N, Zhang S, Gorjifard S, Phyo Z, Andres M, Hughitt VK, Simpson RM, Miller MA, Girvin AT, Taylor A, Williams D, D'Antonio N, Zhang Y, Rajagopalan A, Flietner E, Wilson K, Zhang X, Shinn P, Klumpp-Thomas C, McKnight C, Itkin Z, Chen L, Kazandijian D, Zhang J, Michalowski AM, Simmons JK, Keats J, Thomas CJ, Mock BA. Drug combinations identified by high-throughput screening promote cell cycle transition and upregulate Smad pathways in myeloma. Cancer Lett. 2023 Aug 1;568:216284. doi: 10.1016/j.canlet.2023.216284. Epub 2023 Jun 24. PMID: 37356470; PMCID: PMC10408729.
(§8) SEQUENCE No. (e.g., 1, 2, 3, etc.); […] (e.g., Cells, Incubation, Reagent, etc.); VALUE and DESCRIPTION.
(§9) 1; Cells; 5 uL; white, solid bottom 1536-well Greiner assay plate.
(§10) 2; Compounds; 23 nL; Kalypsis pin tool (Wako USA) equipped with a 1536-well pin head to transfer to the assay plates.
(§11) 3; Incubation; 48 hours; 37C incubation.
(§12) 4; Reagent;5uL; CellTiter Glo (Promega).
(§13) 5; Detector; 425V; Luminescence; Viewlux PerkinElmer.
(§14) NOTES (numbers refer to Sequence numbers above)
(§15) 1. The cell-based screening methods employed in this study were like those previously published. Briefly, the corresponding myeloma cell lines were screened in 1,536-well plates with 500 cells, 5-uL per well for inhibition of cell viability (assessed by measuring ATP levels with CellTiterGlo).
(§16) 2. NCATS MIPE 4.0 library of approved and investigational drugs were added using the Kalypsis pin tool. Wells treated with DMSO only for 100% viability and media only for 0% viability were used as controls.
(§17) 3. The assay plates were covered and incubated for 48 hours in a 37C, 5% CO2 incubator with controlled humidity.
(§18) 4. After 48 hours, CellTilter-GloTM luminescent substrate mix (Promega) reagent was added to the assay plate and plates we incubated for 5 min at room temperature.
(§19) 5. Signal was measured as median relative luminescence units on a ViewLux (PerkinElmer) multiplate reader.
(§20) [1] Heske CM, Davis MI, Baumgart JT, Wilson K, Gormally MV, Chen L, Zhang X, Ceribelli M, Duveau DY, Guha R, Ferrer M, Arnaldez FI, Ji J, Tran HL, Zhang Y, Mendoza A, Helman LJ, Thomas CJ. Matrix Screen Identifies Synergistic Combination of PARP Inhibitors and Nicotinamide Phosphoribosyltransferase (NAMPT) Inhibitors in Ewing Sarcoma. Clin Cancer Res. 2017 Dec 1;23(23):7301-7311. doi: 10.1158/1078-0432.CCR-17-1121. Epub 2017 Sep 12. PMID: 28899971; PMCID: PMC6636827.
Potency is read from the fitted curve at half-maximal effect.

Row | SMILES | viability (% of DMSO) | Potency
1 | CN1C(=O)CCS(=O)(=O)C1c1ccc(Cl)cc1 (stereo unspecified) | 124% (inactive) | 
2 | CN1C(=O)COc2c(C(=O)NC3CN4CCC3CC4)cc(Cl)cc21 (stereo unspecified) | 117% (inactive) | 
3 | O=P1(N(CCCl)CCCl)NCCCO1 (stereo unspecified) | 114% (inactive) | 
4 | COc1cc(OC)c(OC)cc1C=O | 101% (inactive) | 
5 | C[C@](O)(CS(=O)(=O)c1ccc(F)cc1)C(=O)Nc1ccc(C#N)c(C(F)(F)F)c1 |  | 662 nM (active)
6 | CC(C)c1cccc(C(C)C)c1O | 152% (inactive) | 

Assay: Quantitative High-Throughput drug screen in 47 multiple myeloma cell lines against the NCATS MIPE library collection: UTMC2_PLB cell viability assay (AID 1919868); also: nearly all actives have a fitted effect of over 55% in size
Settings: CellTiter-Glo ATP luminescence, 48 h; series mostly up to 45.8 µM; viability (% of DMSO control): at the top concentration
How it was run: (§21)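 ATP-based CellTiter-Glo luminescence after 48 h drug exposure (37 °C, 5% CO2) of 500 myeloma cells per well. DMSO-only wells set 100% viability, media-only wells 0%; MIPE 4.0 library added by pin tool.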

Row | SMILES | viability (% of DMSO control) | Potency
7 | C[C@]12CCC(=O)C=C1CC[C@@H]1[C@H]3CC[C@](C)(O)[C@@]3(C)CC[C@@H]12 | 160% [at 92.2 µM] (inactive) | 
8 | COc1cc(OC)c(OC)cc1C=O | 151% (inactive) | 
9 | O=C(O)CCCc1ccc(N(CCCl)CCCl)cc1 |  | 18700 nM (active)
10 | CCC1(c2ccc(N)cc2)CCC(=O)NC1=O (stereo unspecified) | 126% (inactive) | 
11 | C[C@]12CC[C@H]3[C@@H](CC[C@@]45O[C@H]4C(O)=C(C#N)C[C@]35C)[C@H]1CC[C@H]2O | 163% (inactive) | 
12 | CC(C)c1cccc(C(C)C)c1O | 230% (inactive) | 

Assay: Quantitative High-Throughput drug screen in 47 multiple myeloma cell lines against the NCATS MIPE library collection: PE2_PLB cell viability assay (AID 1919869); also: nearly all actives have a fitted effect of over 35% in size
Settings: PE2_PLB myeloma cells viability, ATP luminescence, 48 h; series mostly up to 45.8 µM; viability (% of control): at the top concentration
How it was run: as §21

Row | SMILES | viability (% of control) | Potency
13 | C[C@]12CC[C@@H]3c4ccc(OC(=O)N(CCCl)CCCl)cc4CC[C@H]3[C@@H]1CC[C@@H]2OP(=O)(O)O | 106% (inactive) | 
14 | CN1C(=O)CCS(=O)(=O)C1c1ccc(Cl)cc1 (stereo unspecified) | 93% (inactive) | 
15 | CC(C)C[C@H](CN)CC(=O)O | 112% (inactive) | 
16 | COc1cc(OC)c(OC)cc1C=O | 112% (inactive) | 
17 | O=C(O)CCCc1ccc(N(CCCl)CCCl)cc1 | 102% (inactive) | 
18 | CCC1(c2ccc(N)cc2)CCC(=O)NC1=O (stereo unspecified) | 109% (inactive) | 
19 | C[C@]12CC[C@H]3[C@@H](CC[C@@]45O[C@H]4C(O)=C(C#N)C[C@]35C)[C@H]1CC[C@H]2O | 127% (inactive) | 
20 | CC(NC(C)(C)C)C(=O)c1cccc(Cl)c1 (stereo unspecified) | 98.3% (inactive) | 
21 | C[C@](O)(CS(=O)(=O)c1ccc(F)cc1)C(=O)Nc1ccc(C#N)c(C(F)(F)F)c1 |  | 662 nM (active)
22 | CC(C)c1cccc(C(C)C)c1O | 152% (inactive) | 

Assay: Quantitative High-Throughput drug screen in 47 multiple myeloma cell lines against the NCATS MIPE library collection: PCM6_Riken cell viability assay (AID 1919870); also: nearly all actives have a fitted effect of over 30% in size
Settings: CellTiter-Glo ATP, 48 h; series mostly up to 45.8 µM; viability (% of control): at the top concentration
Excerpt: as §1, §2, §3, §4, §5, §6, §7, §8, §9, §10, §11, §12, §13, §14, §15, §16, §17, §18, §19, §20

Row | SMILES | viability (% of control) | Potency
23 | C[C@]12CC[C@@H]3c4ccc(OC(=O)N(CCCl)CCCl)cc4CC[C@H]3[C@@H]1CC[C@@H]2OP(=O)(O)O | 142% (inactive) | 
24 | CN1C(=O)CCS(=O)(=O)C1c1ccc(Cl)cc1 (stereo unspecified) | 91.7% (inactive) | 
25 | CN1C(=O)COc2c(C(=O)NC3CN4CCC3CC4)cc(Cl)cc21 (stereo unspecified) | 103% (inactive) | 
26 | COc1cc(OC)c(OC)cc1C=O | 99.1% (inactive) | 
27 | O=C(O)CCCc1ccc(N(CCCl)CCCl)cc1 |  | 16600 nM (active)
28 | C[C@]12CC[C@H]3[C@@H](CC[C@@]45O[C@H]4C(O)=C(C#N)C[C@]35C)[C@H]1CC[C@H]2O | 110% (inactive) | 
29 | CC(NC(C)(C)C)C(=O)c1cccc(Cl)c1 (stereo unspecified) | 119% (inactive) | 
30 | C[C@](O)(CS(=O)(=O)c1ccc(F)cc1)C(=O)Nc1ccc(C#N)c(C(F)(F)F)c1 |  | 662 nM (active)
31 | CC(C)c1cccc(C(C)C)c1O | 138% (inactive) | 
